# Experimental data published in the supplement of paper PMC9950053.
# Where a name gives a salt, the structure may show the parent alone.
# System: Danio rerio larvae (5 dpf)
# Assay: combined upward orientation toward moving lines (periods 7-14) minus DMSO control (percentage points); higher = more orientation with moving lines than DMSO larvae
# Conditions: 10 µM; exposure time: 3 h pre-incubation + 3 h imaging
# Experimental: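 Wild-type 5 dpf zebrafish larvae (n=48 per drug, 96-well plates, 28.5 °C) were exposed to Tocris FDA-approved library compounds at 10 µM (0.1% DMSO) for 3 h before and 3 h during imaging. Images were taken every 6 s during visual (moving coloured lines) and acoustic stimuli, and larvae were tracked with the DeepLabCut-based Z-LaP Tracker. Each behavioural measure is the treated-group mean minus the DMSO vehicle control mean (n=844), in percentage points. This mapping covers compounds with 4-character plate codes.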
row,SMILES,combined upward orientation toward moving lines
1,Cc1cc(C2CCCCC2)n(O)c(=O)c1 [Ciclopirox],-27.9
2,CS(=O)(=O)CCNCc1ccc(-c2ccc3ncnc(Nc4ccc(OCc5cccc(F)c5)c(Cl)c4)c3c2)o1 [Lapatinib],1.75
3,COc1ccc(-c2ccc3cc(C(=O)O)ccc3c2)cc1C12CC3CC(CC(C3)C1)C2 [Adapalene],-8.09
4,CN/C(=N\CCSCc1nc[nH]c1C)NC#N [Cimetidine],-0.665
5,C#C[C@]1(O)CC[C@H]2[C@@H]3CCC4=CC(=O)CC[C@@H]4[C@H]3CC[C@@]21CC [Levonorgestrel],5.76
6,CC(=O)S[C@@H]1CC2=CC(=O)CC[C@]2(C)[C@H]2CC[C@@]3(C)[C@@H](CC[C@@]34CCC(=O)O4)[C@H]12 [Spironolactone],-2.59
7,CC(C)c1nc(N(C)S(C)(=O)=O)nc(-c2ccc(F)cc2)c1/C=C/[C@@H](O)C[C@@H](O)CC(=O)O [Rosuvastatin calcium],4.67
8,O=C1CCc2cc(OCCCCc3nnnn3C3CCCCC3)ccc2N1 [Cilostazol],-4.64
9,CC(C)c1ccc2oc3nc(N)c(C(=O)O)cc3c(=O)c2c1 [Amlexanox],-5.36
10,COc1cc2nc(N3CCN(C(=O)C4COc5ccccc5O4)CC3)nc(N)c2cc1OC (stereo not given) [Doxazosin mesylate],-11.6
11,CCCN(CCC)S(=O)(=O)c1ccc(C(=O)O)cc1 [Probenecid],-6.67
12,CC(C)Nc1cccnc1N1CCN(C(=O)c2cc3cc(NS(C)(=O)=O)ccc3[nH]2)CC1 [Delavirdine mesylate],-7.64
13,CN1CCC[C@@H]1Cc1c[nH]c2ccc(CCS(=O)(=O)c3ccccc3)cc12 [Eletriptan hydrobromide],-1.33
14,O=C(O[C@@H]1C[C@@H]2C[C@H]3C[C@H](C1)N2CC3=O)c1c[nH]c2ccccc12 [Dolasetron mesylate],-0.866
15,O=c1[nH]c(=O)n([C@H]2C[C@H](O)[C@@H](CO)O2)cc1C(F)(F)F [Trifluorothymidine],-3.41
16,CC(C)C(=O)OCC(=O)[C@@]12O[C@H](C3CCCCC3)O[C@@H]1C[C@H]1[C@@H]3CCC4=CC(=O)C=C[C@]4(C)[C@H]3[C@@H](O)C[C@@]12C [Ciclesonide],-8.95
17,Cc1ccc(NC(=O)c2ccc(CN3CCN(C)CC3)cc2)cc1Nc1nccc(-c2cccnc2)n1 [Imatinib mesylate],-1.28
18,N#Cc1ccc(C(c2ccc(C#N)cc2)n2cncn2)cc1 [Letrozole],-1.71
19,Cc1ccccc1C(=O)Nc1ccc(C(=O)N2CCCC(O)c3cc(Cl)ccc32)c(C)c1 (stereo not given) [Tolvaptan],-0.0581
20,CCCc1nc(C(C)(C)O)c(C(=O)O)n1Cc1ccc(-c2ccccc2-c2nnn[nH]2)cc1 [Olmesartan],-6.03

row,SMILES,combined upward orientation toward moving lines
1,Cc1ccc(-c2cc(C(F)(F)F)nn2-c2ccc(S(N)(=O)=O)cc2)cc1 [Celecoxib],-15.8
2,Cc1c(-c2ccc(O)cc2)n(Cc2ccc(OCCN3CCCCCC3)cc2)c2ccc(O)cc12 [Bazedoxifene acetate],1.97
3,Nc1cc(N2CCCCC2)nc(N)[n+]1[O-] [Minoxidil],-2.16
4,Nc1nc(Cl)nc2c1ncn2[C@@H]1O[C@H](CO)[C@@H](O)[C@@H]1F [Clofarabine],-4.29
5,CCCCc1nc(Cl)c(CO)n1Cc1ccc(-c2ccccc2-c2nnn[nH]2)cc1 [Losartan potassium],-9.02
6,Cc1ccsc1C(=CCCN1CCC[C@@H](C(=O)O)C1)c1sccc1C [Tiagabine hydrochloride],13.4
7,COc1cc2ncnc(Nc3ccc(F)c(Cl)c3)c2cc1OCCCN1CCOCC1 [Iressa],-7.88
8,CCCCNc1cc(C(=O)O)cc(S(N)(=O)=O)c1Oc1ccccc1 [Bumetanide],-3.42
9,C=C1[C@H](CO)[C@@H](O)C[C@@H]1n1cnc2c(=O)[nH]c(N)nc21 [Entecavir],-3.62
10,COc1cc(Nc2c(C#N)cnc3cc(OCCCN4CCN(C)CC4)c(OC)cc23)c(Cl)cc1Cl [Bosutinib],-2.87
11,Nc1nc(NC2CC2)c2ncn([C@H]3C=C[C@@H](CO)C3)c2n1 [Abacavir hemisulfate],-1.52
12,CCOc1cc(CC(=O)N[C@@H](CC(C)C)c2ccccc2N2CCCCC2)ccc1C(=O)O [Repaglinide],-4.89
13,Cn1cnc([N+](=O)[O-])c1Sc1ncnc2[nH]cnc12 [Azathioprine],0.321
14,COc1cc2nc(N3CCN(C(=O)c4ccco4)CC3)nc(N)c2cc1OC [Prazosin hydrochloride],-10.6
15,Nc1nc(F)nc2c1ncn2[C@@H]1O[C@H](CO)[C@@H](O)[C@@H]1O [Fludarabine],-6.81
16,C/C(O)=C(\C#N)C(=O)Nc1ccc(C(F)(F)F)cc1 [Teriflunomide],-3.07
17,NS(=O)(=O)Cc1noc2ccccc12 [Zonisamide],1.75
18,CC(C)(C#N)c1cc(Cn2cncn2)cc(C(C)(C)C#N)c1 [Anastrozole],-0.152
19,CC(=O)NC[C@H]1CN(c2ccc(N3CCOCC3)c(F)c2)C(=O)O1 [Linezolid],0.95
20,Nc1ncn([C@@H]2O[C@H](CO)[C@@H](O)[C@H]2O)c(=O)n1 [5-Azacytidine],2.4
